The record followed here is PubChem BioAssay AID624305 (National Center for Advancing Translational Sciences (NCATS), 2012).

Results filed as inconclusive are left out. A call without a number means that no potency is given here. Active and inactive are the calls of the source. Calls follow the shape of the dose curve; as a rule, active = well fitted activation curve with a large enough effect; inconclusive = small, poorly fitted or top-dose-only effect; inactive = no such curve, though single readings can be large or run the other way.
Potency is read from the fitted curve at half-maximal effect.

A short description of the test: qHTS assay for re-activators of p53 using a Luc reporter: Hit Validation. Also: nearly all actives have a fitted effect of over 75% in size. Particulars: p53-responsive luciferase reporter cells, luminescence, H1299 line expressing heat-sensitive Ala138Val p53; series mostly up to 46.1 µM. In short, it runs like this:
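Hit confirmation with a 1:5 dilution series, at 37 deg C for 24 hrs, in H1299 cells co-expressing temperature-sensitive p53-A138V and p53-responsive luciferase. Nocodazole served as control; luminescence read after 10 min with detection reagent.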
For orientation: qHTS replaces the single test concentration by a dilution series.
`c1ccc(-n2ncc3c(N4CCCCC4)ncnc32)cc1`: the Potency is 1.16 µM (active).
`CNc1ccc(/C=C/C(=O)c2ccc(C)cc2)cc1[N+](=O)[O-]`: the Potency entry is “inactive”.
On to `CN(CC(=O)Nc1ccc(Cl)c(Cl)c1)C(=O)C1CCCC1`, for which the Potency entry is “inactive”.
On the same count and under the same terms, with `Cc1ccc(S(=O)(=O)CNC(=O)c2ccccc2)cc1` the entry was “inactive”; with `Cc1nn(-c2ccccc2)c(N2CCCC2)c1/C=N/NC(=O)c1cc(-c2ccccc2)nc2ccccc12`, “inactive”.
Same read-out and setting: under `CC(C)CC(NC(=O)C1CCC(=O)N1)C(=O)NC(CC(C)C)C(=O)N1CCCC1C(N)=O` (stereo not drawn) stands “inactive”; under `CC(C)C(=O)Nc1ccc(-c2nc3cccnc3o2)cc1`, 0.366 µM (active); under `Cc1cccc(NC(=O)/C=C/c2ccc([N+](=O)[O-])s2)c1`, “inactive”.
Same read-out and setting: with `Nn1cnnc1N/N=C\c1ccc(-c2ccccc2[N+](=O)[O-])o1` the entry was “inactive”; with `Cc1cc(NC(=O)c2ccc3nccnc3c2)ccc1Br`, 4.11 µM (active).
`COc1nnc(-c2ccc(C)c(S(=O)(=O)N(C)C)c2)c2ccccc12`: the Potency result is “inactive”.
The same measure, in the same setting: under `O=C(c1cccc(S(=O)(=O)NCc2ccc3c(c2)OCO3)c1)N1CCCC1` stands “inactive”; under `Cc1occc1C(=O)NN=C1C2CC3CC(C2)CC1C3`, “inactive”.
Still for that read-out and setting: with `O=C(NCCN1CCOCC1)c1cc(-c2cccs2)on1` the figure was 23.1 µM (active); with `O=C(N/N=C/c1sc(=O)[nH]c1-[n+]1ccc2ccccc2c1)c1ccccc1[O-]`, “inactive”.
Same read-out and setting: with `CCCCOC(=O)c1ccc(NC(=O)CSc2nncn2C)cc1` the entry was “inactive”; with `O=C(Nc1cccnc1)c1ccc([N+](=O)[O-])s1`, “inactive”; with `CSCCC(NC(=O)c1ccc(Cl)cc1Cl)C(=O)N1CC(C)OC(C)C1` (stereo not drawn), “inactive”.
Regarding `CC(C)/C=C1\CC/C(=C\c2ccc(N(C)C)cc2)C1=O`, the Potency is 2.91 µM (active).
For the compound `Cc1nc(NCCc2ccccc2)c2nnn(Cc3ccccc3Cl)c2n1`, the Potency entry is “inactive”.
The same measure, in the same setting: with `Oc1cccc2c(NC(=S)Nc3ccc(OC(F)F)cc3)cccc12` the entry was “inactive”; with `O=C(NCc1ccco1)c1noc2c1CCCC2`, “inactive”.
The same measure, in the same setting: with `Cc1ccc(NC(=O)C2CCCO2)cc1[N+](=O)[O-]` (stereo not drawn) the entry was “inactive”; with `CC(=O)OCC(=O)Nc1ccc(N=Nc2ccccc2)cc1`, 0.651 µM (active).
On the same count and under the same terms, with `COc1cc(CN2CCCCC2C(=O)Nc2ccc(Oc3ccccc3)nc2)ccc1O` (stereo not drawn) the entry was “inactive”.
For `Nc1nonc1-n1nnc(C(=O)N/N=C/c2cc(Br)ccc2O)c1CSC1=NCCS1`, the activation was -26.8% [at 9.22 µM] (inactive).
On to `CC(C)(C)c1nnc(SCC(=O)c2ccccc2)n(N)c1=O`, for which the Potency result was “inactive”.
The same measure, in the same setting: with `Cc1ccc2nc(-c3ccc(NC(=O)COC(=O)c4cncc(Br)c4)cc3)sc2c1` the figure was 0.146 µM (active); with `Cc1ccc2c(c1)CCCN2C(=O)Nc1ccc2c(c1)OCO2`, “inactive”; with `Cc1cccc(NC(=O)c2ccccn2)c1C`, 14.6 µM (active).
The same measure, in the same setting: with `Cc1cc(C(=O)Cn2nnc3ccccc3c2=O)c(C)n1Cc1cccs1` the figure was 0.259 µM (active).
On to `CCOC(=O)c1ccc2ncc(C(=O)OCC)c(NCc3ccco3)c2c1`, for which the Potency entry is “inactive”.
`COc1cccc(-c2cn3nc4c(nc3n2)CCCC4)c1`: the Potency is 0.116 µM (active).
On the same count and under the same terms, with `Cc1cccc(-n2nc([N+](=O)[O-])c(=NC3CCN(Cc4ccccc4)CC3)n2O)c1` the entry was “inactive”; with `COc1ccccc1OCCn1nnc2ccccc21`, “inactive”.
On the same count and under the same terms, with `O=C(Nc1ccc(-c2nc3cc(Cl)ccc3c(=O)o2)cc1)c1ccco1` the entry was “inactive”.
Still for that read-out and setting: with `Cc1ccc(C(=O)CC(Nc2ccc(F)cc2)c2ccccc2)cc1` (stereo not drawn) the entry was “inactive”; with `Oc1ccccc1-c1cc(-c2ccc3c(c2)OCCO3)n[nH]1`, 0.184 µM (active).
